Screening data as filed in PubChem.
Only some compounds are listed: those with a hit (about 2.6% of all), similar ones and a draw of the others.
Cruzain inh noDet = inhibitors of Trypanosoma cruzi cruzain without detergent. P25779. purified cruzain, Z-FR-AMC fluorescence, no detergent. Potency, µM, actives largely listed as inhibitors. hit rate 2.3% among 200,000; further: nearly all actives have a fitted effect of over 40% in size
Target sequence (P25779 123-467 limits assumed): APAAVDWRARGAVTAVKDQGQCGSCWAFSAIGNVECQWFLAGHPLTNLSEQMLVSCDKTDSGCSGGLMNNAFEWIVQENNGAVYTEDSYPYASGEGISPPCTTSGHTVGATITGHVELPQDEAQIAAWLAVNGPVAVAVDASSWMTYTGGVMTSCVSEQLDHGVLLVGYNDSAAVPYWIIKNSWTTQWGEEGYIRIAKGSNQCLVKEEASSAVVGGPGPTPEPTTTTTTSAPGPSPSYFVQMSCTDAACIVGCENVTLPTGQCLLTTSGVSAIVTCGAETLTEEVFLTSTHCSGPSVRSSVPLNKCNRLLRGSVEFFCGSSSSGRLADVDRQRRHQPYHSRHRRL
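Detergent-free condition (0.00005% Triton X-100) in acetate buffer pH 5.5 with DTT. 1.5 nM enzyme and compound were pre-mixed 15 min, then 2 uM Z-FR-AMC substrate added; reaction progress from fluorescence change between first and third reads (60 s).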
Cruzain inh Det = cruzain (T. cruzi) inhibition with detergent; purified cruzain, Z-FR-AMC fluorescence, 0.01% Triton; Potency, µM, actives largely listed as inhibitors; hit rate 0.43% among 200,000; AID 1478; further: nearly all actives have a fitted effect of over 40% in size
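In this qHTS format, compounds are incubated with 1.5 nM cruzain for 15 min at room temperature before 2 uM Z-FR-AMC is added. Release of AMC is followed at 360/450 nm, and progress is taken as the 60 s fluorescence difference.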
A number is an active result. The call rests on the fitted dose curve; in most records, active means well fitted curve in the direction sought with a large enough effect; inconclusive means small, poorly fitted or top-dose-only effect, or another doubt; inactive means no such curve, though single readings can be large; an effect the other way counts as inactive or inconclusive.

For COC(=O)[C@H]1CC2(CC=C(C)C)C(=O)[C@@](CC=C(C)C)(C(=O)C(C(=O)c3ccccc3)=C2OC)C1(C)C (tested in a mixture with another compound) the results were Cruzain inh noDet inconclusive and Cruzain inh Det inactive.
`Cc1ccc(-n2c(SCC(=O)Nc3ccc4c(c3)OCO4)nc3c([nH]c4ccccc43)c2=O)cc1` gave Cruzain inh noDet 13µM and Cruzain inh Det inactive.
Screening COC(=O)c1c(-c2cccs2)csc1NC(=O)COc1ccccc1 returned Cruzain inh noDet inactive and Cruzain inh Det inactive.
O=C(O)c1nnsc1-c1ccc(-c2snnc2C(=O)O)cc1 was read as Cruzain inh noDet inactive and Cruzain inh Det inactive.
`CN(C)S(=O)(=O)c1cccc(NC(=S)N/N=C/C(c2ccccc2)c2ccccc2)c1` gave Cruzain inh noDet 32µM and Cruzain inh Det inactive.
For Cc1ccc(NC(=S)/N=C(\N)Nc2nc(C)c3ccccc3n2)cc1C the results were Cruzain inh noDet inconclusive and Cruzain inh Det inactive.
For CSc1ccc(CCNC(=O)c2c(C)nn(-c3ccc(F)cc3)c2-n2cccc2)cc1 the results were Cruzain inh noDet inconclusive and Cruzain inh Det inactive.
`O=C(Cc1ccc(Cl)cc1)Nc1ccc(NC(=O)c2ccccc2)cc1` gave Cruzain inh noDet 25µM and Cruzain inh Det inactive.
Screening Cc1cc(C)cc(-n2c(SCC(=O)N3CCC(C)CC3)nc3c([nH]c4ccccc43)c2=O)c1 returned Cruzain inh noDet inactive and Cruzain inh Det inactive.
`Cc1ccccc1-c1nc(-c2ccc(NC(=O)c3cccs3)cc2)no1` gave Cruzain inh noDet inconclusive and Cruzain inh Det inactive.
`Cc1ccc2oc(-c3cc(NC(=O)c4oc5ccccc5c4C)ccc3Cl)nc2c1` gave Cruzain inh noDet 3.16µM and Cruzain inh Det inactive.
Screening CCCCOC(=O)c1ccc(NC(=O)c2ccc3c(c2)CCCN3S(C)(=O)=O)cc1 returned Cruzain inh noDet inactive and Cruzain inh Det inactive.
For Cc1ccc(-c2nc3cc(NC(=O)c4cc(Br)ccc4Cl)ccc3o2)cc1 the results were Cruzain inh noDet inactive and Cruzain inh Det inactive.
For COc1cc(C)cc(OC)c1/C=C\C(=O)O the results were Cruzain inh noDet inactive and Cruzain inh Det inactive.
Screening c1c2c(cc3sc(N4CCOCC4)nc13)OCO2 returned Cruzain inh noDet inactive and Cruzain inh Det inactive.
`N#Cc1cccc(-c2cc(NCc3ccccc3)ncn2)c1` gave Cruzain inh noDet inactive and Cruzain inh Det inactive.
CN(C(=O)CSc1cn(CC(=O)N2CCCC2)c2ccccc12)c1ccccc1 was read as Cruzain inh noDet inconclusive and Cruzain inh Det inactive.
For Cc1nn(C)c(C)c1CCNC(=O)Nc1cccc(Cl)c1C the results were Cruzain inh noDet inactive and Cruzain inh Det inactive.
For O=C(CNC(=O)c1ccc([N+](=O)[O-])cc1)N/N=C\c1ccc(OC(=O)c2ccccc2)cc1 the results were Cruzain inh noDet 7.9µM and Cruzain inh Det inactive.
Screening CCC(CC)c1nnc(NC(=O)c2ccc(N3CCCCC3)c([N+](=O)[O-])c2)s1 returned Cruzain inh noDet inactive and Cruzain inh Det inactive.
For COc1ccc(-c2[nH]ncc2C(=O)NCc2cccc(F)c2)cc1 the results were Cruzain inh noDet inactive and Cruzain inh Det inactive.
`O=C(Nc1ccc2c(c1)OCO2)c1ccc(N2CCCC2)c([N+](=O)[O-])c1` gave Cruzain inh noDet 25µM and Cruzain inh Det inactive.
Screening OC/C(Br)=C(\Br)CO returned Cruzain inh noDet inactive and Cruzain inh Det inactive.
CC1(C)N=C(c2ccc(Cl)cc2)C(=O)N1 was read as Cruzain inh noDet inactive and Cruzain inh Det inactive.
`CCn1c2ccccc2c2cc(NC(=O)C(C)Oc3ccc(OC)cc3)ccc21` (stereo not given) gave Cruzain inh noDet 25.1µM and Cruzain inh Det inactive.
For O=C(CSc1nc2c([nH]c3ccccc32)c(=O)n1-c1ccccc1)Nc1ccc(Cl)c(Cl)c1 the results were Cruzain inh noDet 13µM and Cruzain inh Det inactive.
Screening O=C(COc1ccc2ccccc2c1)NCCNC(=O)COc1ccc2ccccc2c1 returned Cruzain inh noDet 25µM and Cruzain inh Det inactive.
CCc1ccc(-c2cc(C)no2)cc1S(=O)(=O)NCc1ccc(OC)cc1 was read as Cruzain inh noDet inactive and Cruzain inh Det inactive.
COc1ccc(OC)c(CNC(=O)Cn2ncc3c([nH]c4ccc(C)cc43)c2=O)c1 was read as Cruzain inh noDet inactive and Cruzain inh Det inactive.
`Cc1ccc(OCC(=O)Nc2sc3c(c2C(N)=O)CCCC3)c(C(C)(C)C)c1` gave Cruzain inh noDet inactive and Cruzain inh Det inactive.
`CC(CCC(=O)O)(c1cc(Br)c(O)c(Br)c1)c1cc(Br)c(O)c(Br)c1` gave Cruzain inh noDet inactive and Cruzain inh Det inactive.
For O=S(=O)(NCc1cccc(Br)c1)c1ccc(-c2cc(C(F)(F)F)on2)s1 the results were Cruzain inh noDet inconclusive and Cruzain inh Det inactive.
